Compounds with a hit are over-represented: about 3.9% of the library has one in this group of screens.
Anthrax LF prot – blocks Bacillus anthracis lethal factor protease | actives 0.12% (n = 360,000) | multiplex microsphere protease cleavage assay, LF | P15917 | inhibition, % at 10 µM
Target sequence (P15917 whole entry, looked up): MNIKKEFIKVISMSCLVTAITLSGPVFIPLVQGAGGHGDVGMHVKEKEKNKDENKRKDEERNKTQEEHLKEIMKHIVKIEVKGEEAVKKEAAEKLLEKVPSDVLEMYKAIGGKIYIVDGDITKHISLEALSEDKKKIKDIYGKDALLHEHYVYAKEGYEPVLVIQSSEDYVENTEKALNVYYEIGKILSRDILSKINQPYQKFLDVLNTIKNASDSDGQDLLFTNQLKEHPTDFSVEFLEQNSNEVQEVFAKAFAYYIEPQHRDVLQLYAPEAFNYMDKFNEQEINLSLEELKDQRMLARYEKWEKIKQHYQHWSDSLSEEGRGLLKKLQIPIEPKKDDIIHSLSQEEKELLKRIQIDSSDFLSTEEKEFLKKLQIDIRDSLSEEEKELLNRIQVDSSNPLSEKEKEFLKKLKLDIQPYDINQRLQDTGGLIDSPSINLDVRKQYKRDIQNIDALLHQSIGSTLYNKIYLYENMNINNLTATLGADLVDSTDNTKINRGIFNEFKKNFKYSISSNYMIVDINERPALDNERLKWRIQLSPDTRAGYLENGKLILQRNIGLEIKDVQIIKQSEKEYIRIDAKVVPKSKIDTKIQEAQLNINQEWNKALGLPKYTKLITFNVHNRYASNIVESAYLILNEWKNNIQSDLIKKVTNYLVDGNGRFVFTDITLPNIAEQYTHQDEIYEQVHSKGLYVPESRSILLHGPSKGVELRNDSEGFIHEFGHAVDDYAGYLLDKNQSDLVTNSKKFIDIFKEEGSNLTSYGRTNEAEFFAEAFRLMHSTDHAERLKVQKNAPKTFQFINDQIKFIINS
BoNT-A LC inh2 – inhibitors of Botulinum neurotoxin A light chain protease | actives 0.17% (n = 360,000) | multiplex microsphere protease substrate cleavage, flow cytometry | AID 588499 | inhibition, % at 10 µM
SARS 3CLpro inh – SARS-CoV 3CLpro protease inhibition | P0C6X7 | recombinant SARS-CoV 3CLpro, quenched FRET peptide cleavage | inhibition, % at 6 µM | actives 0.14% (n = 290,000) | AID 1706; in the data active means inhibition above about 12%
Autofluor counter – flagged as autofluorescent in microsphere protease counterscreen | fluorescence intensity (test concentration not listed) | AID 624483 | compound autofluorescence counterscreen, microsphere flow cytometry; active compounds read high | actives 3.1% (n = 360,000); in the data active means fluorescence intensity above about 16000; inconclusive means no clear call, values can overlap the other calls
BoNT-F LC inh – inhibitors of Botulinum neurotoxin F light chain protease. inhibition, % at 10 µM. actives 0.22% (n = 360,000). Multiplex microsphere protease cleavage assay, flow cytometry; in the data active means inhibition above about 35%, passing the limit was not always enough; inconclusive means no clear call, values can overlap the other calls
CCHFV vOTU inh – CCHFV vOTU protease inhibition; Pep-AMC fluorescence; inhibition, % at 11.5 µM; actives 0.55% (n = 370,000); in the data active means inhibition above about 30%
A number is an active result; . = inactive; ? = inconclusive; / = not tested or not shown; ! = not confirmed by another sample. Unless noted, no stated cut-off is given here; in the data, active means inhibition above about 30%; inconclusive means no clear call, values can overlap the other calls; inactive means below that.

SMILES | Anthrax LF prot | BoNT-A LC inh2 | SARS 3CLpro inh | Autofluor counter | BoNT-F LC inh | CCHFV vOTU inh
O=C(Nc1c(Cl)cc(Cl)cc1C(=O)NCCN1CCOCC1)c1ccc(Cl)cc1Cl | . | . | . | 16191 | . | .
CCOc1ccc(S(=O)(=O)N2CCN(S(=O)(=O)c3ccc(C)c(C)c3)CC2)cc1 | . | . | . | . | . | .
C/C(=C\C(=O)Nc1cc(C)on1)c1ccccc1 | . | . | . | 22891 | . | .
CCSc1ccccc1C(=O)N1CCN(Cc2ccc3c(c2)OCO3)CC1 | . | . | . | 22336 | . | .
Clc1ccc(CSc2nncn2-c2ccccn2)cc1 | . | . | . | 23849 | . | .
O=C(NC1CCCCC1)N(CCO)Cc1cc2cc3c(cc2[nH]c1=O)OCCO3 | . | . | . | . | . | .
COc1cc(CNCC(C)C)c(Br)cc1OCC(=O)NCc1ccccc1 | . | . | . | 16297 | . | .
COc1ccc(-c2cc(C(=O)Nc3cccc(Cl)c3)no2)cc1 | . | . | . | . | . | .
CC(=O)N1CCN(c2ccc(NC(=O)c3cccc([N+](=O)[O-])c3)cc2)CC1 | . | . | . | . | ? | .
CCOc1ccc(OCC)c(NC(=O)C2CCN(c3ncccn3)CC2)c1 | . | ? | . | 22945 | . | .
Cc1ccc(/C=N/n2nnnc2N)o1 | . | . | . | . | . | .
Clc1ccc(Nc2cc(-c3ccccc3)nc3ncnn23)cc1 | ? | . | . | . | . | .
O=C(NCc1ccco1)c1cc(-c2cccc(Cl)c2)on1 | . | . | . | 21505 | . | .
C=CCNc1nc2ccccc2nc1NS(=O)(=O)c1ccc(Br)cc1 | . | . | . | . | . | .
CN(C)CC(=O)Nc1cc(C(F)(F)F)ccc1Cl | . | . | . | ? | . | .
Cc1occc1C(=O)N1CCN(S(C)(=O)=O)CC1 | . | . | . | . | . | .
COc1ccc(NC(=O)CN2C(=O)C(C)Oc3ccccc32)cc1 (stereo not given) | . | . | . | 23500 | . | .
CCC(C(=O)NCCC(C)C)n1ccc2cc(S(=O)(=O)N3CCCCC3)ccc21 (stereo not given) | / | / | . | / | / | /
Cc1[nH]c2ccccc2c1/C=N/NC(=O)c1cccc(S(=O)(=O)Nc2ccccc2Cl)c1 | . | 35 | . | . | . | .
CCOC(=O)CC1=NN(c2ccccc2)C(=O)C1 | . | . | . | . | . | .
CC(=O)Nc1cccc(NC(=O)C(C)N2c3cccc4cccc(c34)S2(=O)=O)c1 (stereo not given) | . | . | . | . | . | .
CCC(O)(CC)C(=O)NN(C(=O)CCl)c1ccccc1 | . | . | . | . | . | .
CNc1nc2c(c(=O)n(C)c(=O)n2C)n1Cc1ccccc1 | . | . | . | 21814 | . | .
Cc1ccc(NC(=O)C2SC(=Nc3ccccc3)C(C(=O)Nc3ccc(Cl)cc3)=C2N)cc1 (stereo not given) | . | . | . | . | . | /
COc1ccc(CONS(=O)(=O)c2ccc(NC(C)=O)cc2)cc1Cl | . | . | . | 20406 | . | .
SMILES | Anthrax LF prot | BoNT-A LC inh2 | SARS 3CLpro inh | Autofluor counter | BoNT-F LC inh | CCHFV vOTU inh
CCc1ccccc1N1C(=O)CC(=O)NC1=O | . | . | . | . | . | .
C=CCn1c(SCc2cccc3ccccc23)nnc1-c1cccnc1 | . | . | . | 21679 | . | .
O=C(COc1ccc(F)cc1)NCC1CCCO1 (stereo not given) | . | ? | . | 24747 | . | .
CC1CN(S(=O)(=O)c2ccccc2)CC(C)O1 (stereo not given) | . | ? | . | 23507 | . | .
O=C(Nc1ccc2c(c1)OCO2)c1ccc(Cl)s1 | . | . | . | 16810 | . | .
COc1ccc(-c2noc(N3CCC(C(=O)NCCCN4CCCC(C)C4)CC3)n2)cc1 (stereo not given) | . | . | . | . | . | .
CCOc1cc(-c2nc3ccccn3c2NCC2CCCO2)ccc1O (stereo not given) | . | . | . | 22229 | . | .
CN(C)c1ccc(C(=O)N/N=C/c2ccccn2)cc1 | . | . | . | . | . | .
O=C(Nc1ccc2c(c1)OCO2)c1c(F)c(F)c(F)c(F)c1F | . | . | . | 18127 | . | .
CC(C)C[C@@H]1NC(=O)[C@H]2C[C@]3(c4ccccc4)c4ccccc4N[C@H]3N2C1=O | / | / | / | / | / | .
CCOC(=O)CN(C(=O)CSc1nnc(COc2ccc(OC)cc2)n1CC)c1ccccc1 | . | . | . | . | . | .
Cc1ccc(S(=O)(=O)N(CC(=O)N/N=C/c2ccco2)Cc2ccccc2)cc1 | . | ? | . | 22458 | . | .
COc1cc(C(=O)NCCc2ccc3c(c2)OCCO3)ccc1OCC(=O)N1CCOCC1 | . | . | . | 16542 | . | .
Cc1ccccc1CN1CCCCC(NC(=O)c2ccccc2C(F)(F)F)C1=O (stereo not given) | / | / | / | / | / | .
CCNc1nc(NC(C)C)nc(OCCNS(=O)(=O)c2cc(C)ccc2C)n1 | . | . | . | . | . | .
O=C(Nc1ccc2c(c1)OCCO2)c1ccccc1F | . | . | . | . | . | .
O=C(NCc1ccc2c(c1)OCO2)c1ccc(Cl)c(S(=O)(=O)N2CCOCC2)c1 | . | . | . | 23645 | . | .
O=C(NCCCN1CCCC1=O)c1nnc(Cc2c(F)cccc2Cl)o1 | . | ? | . | 22538 | . | .
Cc1ccc2cc(CN(CCCN3CCOCC3)C(=O)NC3CCCCC3)c(=O)[nH]c2c1C | . | . | . | . | . | .
CCOC(=O)CNC(=O)CSc1nc2ccccc2c(=O)n1-c1ccc(Cl)cc1 | / | / | / | / | / | .
O=c1c(CN2CCN(Cc3ccccc3)CC2)coc2ccc(Cl)cc12 | . | . | . | 19830 | . | .
CN(Cc1ccccc1NCC(=O)Nc1ccccc1C#N)C1CCCCC1 | . | . | . | . | . | .
COc1ccc(Cn2cc(CN3[C@H](CC(C)C)COc4cc(Br)ccc4S3(=O)=O)nn2)cc1 | / | / | / | / | / | .
O=C(O)C(c1ccccc1)N1C(=O)/C(=C\c2ccc(-c3ccc(Br)cc3)o2)SC1=S (stereo not given) | . | 65 | . | . | . | .
Cc1c(Br)cc(-c2nnco2)cc1Br | . | . | . | 23447 | . | .
SMILES | Anthrax LF prot | BoNT-A LC inh2 | SARS 3CLpro inh | Autofluor counter | BoNT-F LC inh | CCHFV vOTU inh
O=C(OCCN=C1NS(=O)(=O)c2ccccc21)C1CC(=O)N(c2ccc3ccccc3c2)C1 (stereo not given) | . | ? | . | 19051 | . | .
CC(=O)Nc1ccc(NC(=O)CN2CCN(c3cccc(C(F)(F)F)c3)CC2)cc1 | . | . | . | . | . | /
CCn1c(=O)cc(SCC(=O)NCCCN2CCN(c3ccc(F)cc3)CC2)c2ccccc21 | . | . | . | 20024 | . | .
Cc1ccc(CSc2nnc(-c3n[nH]c4c3CCC4)n2N)cc1 | / | / | / | / | / | .
CC(NC(=O)c1ccco1)C12CC3CC(CC(C3)C1)C2 (stereo not given) | . | . | / | . | . | .
COCC(=O)N1[C@H](CO)[C@@H](c2ccc(-c3cccnc3)cc2)[C@H]1CN(C)S(=O)(=O)c1ccccc1[N+](=O)[O-] | / | / | / | / | / | .

Source: PubChem
